Results as given in ChEMBL document CHEMBL2218924, “A broad activity screen in support of a chemogenomic map for kinase signalling research and drug discovery” (Biochem J, 2013).

Experiments:
[1] = molecular target: Focal adhesion kinase 1 (Homo sapiens) (UniProt Q05397); settings: at 10 µM
[2] = molecular target: Fibroblast growth factor receptor 1 (Homo sapiens) (UniProt P11362); settings: at 1 µM
[3] = molecular target: Fibroblast growth factor receptor 1 (Homo sapiens) (UniProt P11362); settings: at 10 µM
[4] = molecular target: Fibroblast growth factor receptor 2 (Homo sapiens) (UniProt P21802); settings: at 1 µM
[5] = molecular target: Fibroblast growth factor receptor 2 (Homo sapiens) (UniProt P21802); settings: at 10 µM
[6] = molecular target: Fibroblast growth factor receptor 3 (Homo sapiens) (UniProt P22607); settings: at 1 µM
[7] = molecular target: Fibroblast growth factor receptor 3 (Homo sapiens) (UniProt P22607); settings: at 10 µM
[8] = molecular target: Fibroblast growth factor receptor 4 (Homo sapiens) (UniProt P22455); settings: at 1 µM
[9] = molecular target: Fibroblast growth factor receptor 4 (Homo sapiens) (UniProt P22455); settings: at 10 µM
[10] = molecular target: Tyrosine-protein kinase Fer (Homo sapiens) (UniProt P16591); settings: at 1 µM
Tyrosine-protein kinase Fer (Homo sapiens), sequence (P16591 whole entry, looked up): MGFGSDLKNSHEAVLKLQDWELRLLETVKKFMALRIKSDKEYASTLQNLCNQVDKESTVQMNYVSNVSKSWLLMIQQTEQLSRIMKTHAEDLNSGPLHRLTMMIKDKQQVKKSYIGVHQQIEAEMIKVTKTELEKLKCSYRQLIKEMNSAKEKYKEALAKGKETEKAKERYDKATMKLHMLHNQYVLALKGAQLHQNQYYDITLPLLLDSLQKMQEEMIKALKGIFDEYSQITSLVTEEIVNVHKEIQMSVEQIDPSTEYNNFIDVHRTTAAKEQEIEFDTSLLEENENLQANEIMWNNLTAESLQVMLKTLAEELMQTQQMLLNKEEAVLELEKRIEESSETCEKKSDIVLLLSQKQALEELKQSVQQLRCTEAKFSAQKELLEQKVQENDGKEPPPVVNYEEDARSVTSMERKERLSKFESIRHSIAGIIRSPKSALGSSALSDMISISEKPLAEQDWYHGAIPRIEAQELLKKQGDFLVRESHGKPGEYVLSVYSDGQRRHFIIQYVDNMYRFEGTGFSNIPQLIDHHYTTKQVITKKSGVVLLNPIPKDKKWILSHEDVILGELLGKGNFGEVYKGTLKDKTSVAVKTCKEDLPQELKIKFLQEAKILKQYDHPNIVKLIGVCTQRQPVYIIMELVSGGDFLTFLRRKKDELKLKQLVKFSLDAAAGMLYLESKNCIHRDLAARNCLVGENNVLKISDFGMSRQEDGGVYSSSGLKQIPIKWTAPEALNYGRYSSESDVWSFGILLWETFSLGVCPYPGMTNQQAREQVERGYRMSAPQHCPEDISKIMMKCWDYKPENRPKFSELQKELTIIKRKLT

Fibroblast growth factor receptor 1 (Homo sapiens), sequence (P11362 22-822 limits assumed): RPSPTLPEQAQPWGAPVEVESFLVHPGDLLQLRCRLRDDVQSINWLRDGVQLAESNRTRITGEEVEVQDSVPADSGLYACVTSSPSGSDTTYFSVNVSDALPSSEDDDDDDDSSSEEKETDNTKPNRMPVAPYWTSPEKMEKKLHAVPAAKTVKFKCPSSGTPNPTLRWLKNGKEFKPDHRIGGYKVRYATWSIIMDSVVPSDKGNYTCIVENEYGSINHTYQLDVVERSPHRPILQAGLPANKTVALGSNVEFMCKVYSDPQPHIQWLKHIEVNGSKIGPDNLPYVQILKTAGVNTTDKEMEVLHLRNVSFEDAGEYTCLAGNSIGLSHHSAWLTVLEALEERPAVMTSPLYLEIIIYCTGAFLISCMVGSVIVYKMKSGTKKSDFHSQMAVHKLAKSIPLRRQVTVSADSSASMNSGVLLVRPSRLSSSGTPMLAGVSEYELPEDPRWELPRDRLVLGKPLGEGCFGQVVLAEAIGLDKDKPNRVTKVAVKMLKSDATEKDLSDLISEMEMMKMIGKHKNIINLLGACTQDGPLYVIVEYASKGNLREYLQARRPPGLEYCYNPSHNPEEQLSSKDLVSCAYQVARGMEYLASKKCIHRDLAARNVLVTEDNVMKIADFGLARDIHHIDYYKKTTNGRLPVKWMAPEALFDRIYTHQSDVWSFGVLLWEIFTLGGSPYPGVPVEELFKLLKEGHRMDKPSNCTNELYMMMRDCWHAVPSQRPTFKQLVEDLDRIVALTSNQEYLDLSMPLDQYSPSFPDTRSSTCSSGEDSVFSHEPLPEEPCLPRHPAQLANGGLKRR
Focal adhesion kinase 1 (Homo sapiens), sequence (Q05397 2-1052 limits assumed): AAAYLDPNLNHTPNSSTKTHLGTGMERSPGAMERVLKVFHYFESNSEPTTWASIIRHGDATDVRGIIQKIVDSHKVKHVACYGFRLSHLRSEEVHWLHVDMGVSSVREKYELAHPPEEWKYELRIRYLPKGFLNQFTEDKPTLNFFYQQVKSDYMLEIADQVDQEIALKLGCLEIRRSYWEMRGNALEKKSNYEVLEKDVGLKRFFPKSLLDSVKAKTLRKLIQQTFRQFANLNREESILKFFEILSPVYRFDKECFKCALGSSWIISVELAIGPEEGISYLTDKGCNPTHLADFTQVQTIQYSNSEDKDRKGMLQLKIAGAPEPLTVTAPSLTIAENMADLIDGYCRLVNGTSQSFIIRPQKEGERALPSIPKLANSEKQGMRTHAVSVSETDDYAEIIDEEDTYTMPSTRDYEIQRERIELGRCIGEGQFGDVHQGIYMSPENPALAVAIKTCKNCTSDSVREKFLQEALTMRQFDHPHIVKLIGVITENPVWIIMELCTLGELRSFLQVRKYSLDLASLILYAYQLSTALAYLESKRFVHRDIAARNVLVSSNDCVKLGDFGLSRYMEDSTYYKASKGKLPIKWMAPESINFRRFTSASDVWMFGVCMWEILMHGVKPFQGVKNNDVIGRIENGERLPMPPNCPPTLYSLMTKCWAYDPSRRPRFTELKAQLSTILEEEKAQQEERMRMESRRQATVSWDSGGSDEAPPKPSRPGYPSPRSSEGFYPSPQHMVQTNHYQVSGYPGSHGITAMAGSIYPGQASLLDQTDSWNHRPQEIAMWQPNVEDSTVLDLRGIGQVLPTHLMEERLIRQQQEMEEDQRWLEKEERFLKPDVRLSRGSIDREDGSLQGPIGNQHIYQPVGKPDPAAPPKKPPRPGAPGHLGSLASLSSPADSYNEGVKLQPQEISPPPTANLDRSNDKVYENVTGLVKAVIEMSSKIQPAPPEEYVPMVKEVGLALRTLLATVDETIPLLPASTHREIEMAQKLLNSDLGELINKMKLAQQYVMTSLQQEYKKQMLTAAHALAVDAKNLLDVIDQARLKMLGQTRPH
Fibroblast growth factor receptor 3 (Homo sapiens), sequence (P22607 23-806 limits assumed): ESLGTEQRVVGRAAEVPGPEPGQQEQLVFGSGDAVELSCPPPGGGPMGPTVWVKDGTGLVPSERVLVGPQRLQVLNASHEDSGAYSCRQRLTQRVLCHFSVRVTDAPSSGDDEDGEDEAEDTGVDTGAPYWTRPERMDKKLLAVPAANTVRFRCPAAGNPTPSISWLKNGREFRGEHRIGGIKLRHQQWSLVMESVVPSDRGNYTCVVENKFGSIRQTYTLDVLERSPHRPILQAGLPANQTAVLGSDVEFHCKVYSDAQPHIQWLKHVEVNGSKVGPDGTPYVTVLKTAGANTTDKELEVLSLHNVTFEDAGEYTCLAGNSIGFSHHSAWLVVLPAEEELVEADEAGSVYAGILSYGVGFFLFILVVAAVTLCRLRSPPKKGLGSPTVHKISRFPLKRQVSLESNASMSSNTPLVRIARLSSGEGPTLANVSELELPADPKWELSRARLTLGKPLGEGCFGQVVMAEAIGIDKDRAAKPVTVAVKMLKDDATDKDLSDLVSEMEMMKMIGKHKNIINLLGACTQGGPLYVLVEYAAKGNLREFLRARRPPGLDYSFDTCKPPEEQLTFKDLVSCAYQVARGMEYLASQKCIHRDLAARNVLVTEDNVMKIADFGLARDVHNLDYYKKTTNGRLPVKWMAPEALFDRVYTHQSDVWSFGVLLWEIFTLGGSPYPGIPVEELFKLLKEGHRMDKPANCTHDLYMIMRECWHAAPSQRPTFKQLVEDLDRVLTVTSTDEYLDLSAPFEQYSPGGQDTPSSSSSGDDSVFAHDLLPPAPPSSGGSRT
Fibroblast growth factor receptor 4 (Homo sapiens), sequence (P22455 22-802 limits assumed): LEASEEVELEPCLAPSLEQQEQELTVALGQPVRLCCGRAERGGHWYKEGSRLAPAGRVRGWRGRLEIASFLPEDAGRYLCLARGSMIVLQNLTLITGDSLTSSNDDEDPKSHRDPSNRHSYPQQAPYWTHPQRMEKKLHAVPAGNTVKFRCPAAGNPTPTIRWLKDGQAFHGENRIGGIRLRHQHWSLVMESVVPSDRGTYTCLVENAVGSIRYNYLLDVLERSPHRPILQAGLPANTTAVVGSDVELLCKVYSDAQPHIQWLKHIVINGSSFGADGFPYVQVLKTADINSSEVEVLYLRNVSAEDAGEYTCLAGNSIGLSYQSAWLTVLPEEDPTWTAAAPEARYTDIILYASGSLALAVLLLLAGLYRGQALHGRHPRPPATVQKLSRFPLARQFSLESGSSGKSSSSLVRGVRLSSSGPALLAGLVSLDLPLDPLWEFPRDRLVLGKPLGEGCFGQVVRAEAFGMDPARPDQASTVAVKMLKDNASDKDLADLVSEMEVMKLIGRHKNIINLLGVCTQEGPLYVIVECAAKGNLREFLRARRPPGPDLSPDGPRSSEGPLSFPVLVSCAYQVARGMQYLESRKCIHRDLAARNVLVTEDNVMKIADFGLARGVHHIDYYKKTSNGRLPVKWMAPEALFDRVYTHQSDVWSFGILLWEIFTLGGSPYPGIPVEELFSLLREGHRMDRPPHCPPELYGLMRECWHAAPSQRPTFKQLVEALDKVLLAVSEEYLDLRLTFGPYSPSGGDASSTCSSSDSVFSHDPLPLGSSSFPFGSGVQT
Fibroblast growth factor receptor 2 (Homo sapiens), sequence (P21802 22-821 limits assumed): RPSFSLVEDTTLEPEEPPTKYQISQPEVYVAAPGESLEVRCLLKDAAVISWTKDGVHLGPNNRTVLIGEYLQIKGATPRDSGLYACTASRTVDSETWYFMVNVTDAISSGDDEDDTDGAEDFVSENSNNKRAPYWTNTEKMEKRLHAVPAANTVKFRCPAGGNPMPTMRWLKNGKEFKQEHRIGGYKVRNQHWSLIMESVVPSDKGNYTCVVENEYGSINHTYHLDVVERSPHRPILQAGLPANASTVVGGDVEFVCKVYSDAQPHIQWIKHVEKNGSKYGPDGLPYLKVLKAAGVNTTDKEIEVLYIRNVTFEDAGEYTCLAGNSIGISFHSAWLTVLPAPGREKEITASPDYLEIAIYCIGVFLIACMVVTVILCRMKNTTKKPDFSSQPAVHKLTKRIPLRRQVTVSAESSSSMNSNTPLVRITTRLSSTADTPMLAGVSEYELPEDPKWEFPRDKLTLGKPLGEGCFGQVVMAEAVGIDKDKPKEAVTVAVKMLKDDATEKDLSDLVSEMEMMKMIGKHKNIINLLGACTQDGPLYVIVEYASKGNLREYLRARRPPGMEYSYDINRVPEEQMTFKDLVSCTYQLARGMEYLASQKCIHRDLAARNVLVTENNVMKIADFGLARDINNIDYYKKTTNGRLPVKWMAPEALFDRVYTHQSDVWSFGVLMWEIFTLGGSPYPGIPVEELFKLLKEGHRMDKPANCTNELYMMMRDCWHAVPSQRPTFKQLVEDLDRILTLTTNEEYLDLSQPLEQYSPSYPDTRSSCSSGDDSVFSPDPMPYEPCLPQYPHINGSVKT

SMILES	residual activity [1] [%]	residual activity [2] [%]	residual activity [3] [%]	residual activity [4] [%]	residual activity [5] [%]	residual activity [6] [%]	residual activity [7] [%]	residual activity [8] [%]	residual activity [9] [%]	residual activity [10] [%]
Cn1nc2c3c(cccc31)C(=O)c1ccccc1-2	65	110	66	103	76	112	77	90	88	87
CCOc1cc2ncnc(Nc3cccc(Br)c3)c2cc1OCC	79	66	18	98	88	92	85	111	92	116
CC[n+]1c(/C=C/N(C)c2ccccc2)n(-c2ccccc2)c2ccc(-c3nc4ccccc4s3)cc21	80	99	55	93	123	105	104	101	84	116
CO[C@H]1C[C@@H]2CC[C@@H](C)[C@@](O)(O2)C(=O)C(=O)N2CCCC[C@H]2C(=O)O[C@H]([C@H](C)C[C@@H]2CC[C@@H](O)[C@H](OC)C2)CC(=O)[C@H](C)/C=C(\C)[C@@H](O)[C@@H](OC)C(=O)[C@H](C)C[C@H](C)/C=C/C=C/C=C/1C	83	111	63	115	114	97	107	138	145	106
COc1ccc(OC)c2c(=S)c3ccccc3[nH]c12	108	116	82	97	85	129	113	112	88	98
Cc1ccc(NC2=CC(=O)c3sc(C)nc3C2=O)cc1	99	106	112	100	92	107	118	101	90	92
CO[C@@H]1[C@H](N(C)C(=O)c2ccccc2)C[C@H]2O[C@]1(C)n1c3ccccc3c3c4c(c5c6ccccc6n2c5c31)C(=O)NC4	37	5	-4	21	7	34	19	71	41	26
NC(=O)c1ccc2[nH]c(-c3ccc(Oc4ccc(Cl)cc4)cc3)nc2c1	65	118	101	108	103	129	132	123	126	95
CN(C)c1ccc(/C=C2\C(=O)Nc3ccccc32)cc1	62	61	10	94	38	89	64	122	110	109
CCN(CC)CCCCN1c2ccccc2Oc2ccc(Cl)cc21	108	113	82	108	112	110	99	129	90	117
COc1cc2ncnc(N3CCN(C(=O)Nc4ccc(Oc5ccccc5)cc4)CC3)c2cc1OC	76	90	89	105	102	115	99	120	105	104
COc1ccc(S(=O)(=O)N(CCO)c2ccccc2CN(C)C/C=C/c2ccc(Cl)cc2)cc1	70	108	64	110	81	125	89	129	92	94
Cn1cc(/C=C2\C(=O)Nc3ccc(S(N)(=O)=O)cc32)c2ccccc21	42	19	5	10	3	17	14	118	69	35
O=C1c2ccccc2-[n+]2ccc3c([nH]c4ccccc43)c21	90	100	78	107	84	96	114	109	97	92
O=C1NC(=O)/C(=C\c2ccc3nccnc3c2)S1	83	113	91	98	101	96	104	119	88	110
COc1cc2ncnc(Nc3ccc(O)c(Br)c3)c2cc1OC	64	58	24	94	67	109	67	126	101	105

SMILES	residual activity [1] [%]	residual activity [2] [%]	residual activity [3] [%]	residual activity [4] [%]	residual activity [5] [%]	residual activity [6] [%]	residual activity [7] [%]	residual activity [8] [%]	residual activity [9] [%]	residual activity [10] [%]
Cn1cnc2cc3c(Nc4cccc(Br)c4)ncnc3cc21	93	74	43	92	89	102	97	127	96	115
CO[C@H]1[C@@H](OC)C[C@H](C)[C@@H](OC)C2=CC(=O)C=C(NC(=O)/C(C)=C/C=C/[C@H](OC)[C@@H](OC(N)=O)/C(C)=C/[C@@H]1C)C2=O	91	82	93	104	105	112	102	109	94	110
Oc1ccc(-c2nc(-c3ccc(F)cc3)c(-c3ccncc3)[nH]2)cc1	113	112	41	115	87	121	88	114	96	102
Oc1c2ccccc2c2c3c(cccc13)N=N2	9	39	4	52	12	72	40	110	89	75
CC#CC(=O)Nc1cc2c(Nc3ccc(F)c(Cl)c3)ncnc2cn1	99	97	80	91	113	86	125	116	96	108
O=C1NC(=O)c2cc(Nc3ccc(F)cc3)c(Nc3ccc(F)cc3)cc21	89	85	135	101	82	114	103	142	93	109
Nc1nc(Nc2ccc(S(N)(=O)=O)cc2)nn1C(=S)Nc1c(F)cccc1F	-1	1	-1	1	-1	3	0	71	23	23
O=Nc1c(-c2c(O)[nH]c3ccccc23)[nH]c2ccccc12	2	3	-1	22	2	20	2	100	45	70
O=C1Nc2cc(Br)ccc2/C1=C1/Nc2ccccc2/C1=N\O	15	3	3	16	18	59	54	67	35	86
Cc1ccc(S(=O)(=O)/C=C/C#N)cc1	102	91	82	108	89	118	118	115	106	101
COc1ccc(CNc2nc(N(CCO)CCO)nc3c2ncn3C(C)C)cc1	64	89	67	101	80	103	109	116	104	91
COc1cccc(-c2cc(=O)c3ccccc3o2)c1N	116	143	105	102	92	100	99	128	98	107
CC(C)n1cnc2c(NCc3ccccc3)nc(NCCCO)nc21	57	104	65	111	87	111	93	104	81	102
O=C(Nc1cccc(Nc2cc(Nc3cccc(C(F)(F)F)c3)ncn2)c1)C1CC1	79	97	58	94	101	112	111	90	90	112
Oc1n[nH]c2nnc(-c3c(-c4ccccc4)nn4ccccc34)cc12	91	108	92	95	91	97	102	115	90	96
